Assay results taken from publication PMC7862700, “An all-to-all approach to the identification of sequence-specific readers for epigenetic DNA modifications on cytosine”.

Legend:
Assay in all cases: DAPPL (digital affinity profiling via proximity ligation, sequencing); 10 mM Tris-HCl pH 7.5, 50 mM NaCl, 1 mM DTT, 4% glycerol, room temperature, 30 min; GST-TFs on glutathione beads, 16-mer random dsDNA library, 0.1% formaldehyde crosslink after washing; high values mean tight binding
Conditions in all cases: protein: recombinant; tags: N-terminal GST; dsDNA, one strand shown
FLI1 = molecular target: T1, FLI1 (Homo sapiens, UniProt Q01543 1-452)
T1 sequence: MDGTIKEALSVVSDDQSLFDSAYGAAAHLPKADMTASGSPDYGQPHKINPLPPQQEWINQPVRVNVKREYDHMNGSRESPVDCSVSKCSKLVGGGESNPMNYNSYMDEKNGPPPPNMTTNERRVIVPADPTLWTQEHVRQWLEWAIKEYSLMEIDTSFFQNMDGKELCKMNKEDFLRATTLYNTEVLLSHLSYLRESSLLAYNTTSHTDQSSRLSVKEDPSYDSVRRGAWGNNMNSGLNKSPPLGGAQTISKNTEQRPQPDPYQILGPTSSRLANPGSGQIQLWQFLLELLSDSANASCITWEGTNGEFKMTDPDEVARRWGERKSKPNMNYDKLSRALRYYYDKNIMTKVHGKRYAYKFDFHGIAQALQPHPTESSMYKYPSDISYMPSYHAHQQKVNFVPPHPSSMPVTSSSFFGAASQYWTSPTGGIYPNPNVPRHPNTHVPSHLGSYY
Outline: (§1)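 The binding signal reported is, for every hexamer, its read frequency for a factor over its read frequency for the tag-only sample. Reads came from pools of yeast-expressed, GST-fused human transcription factors on glutathione beads, barcoded with DNA and mixed with that sample, which were incubated with 200 nmole of a random double-stranded 16-mer DNA library in Tris/NaCl/DTT/glycerol buffer at room temperature for 30 min. After washing, the pools were crosslinked with 0.1% formaldehyde, proximity-ligated with BsaI/T4 ligase for 1 h at 37 °C, PCR-amplified and sequenced on an Illumina NextSeq500.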

ELK1 = molecular target: T2, ELK1 (Homo sapiens, UniProt P19419 1-428)
T2 sequence: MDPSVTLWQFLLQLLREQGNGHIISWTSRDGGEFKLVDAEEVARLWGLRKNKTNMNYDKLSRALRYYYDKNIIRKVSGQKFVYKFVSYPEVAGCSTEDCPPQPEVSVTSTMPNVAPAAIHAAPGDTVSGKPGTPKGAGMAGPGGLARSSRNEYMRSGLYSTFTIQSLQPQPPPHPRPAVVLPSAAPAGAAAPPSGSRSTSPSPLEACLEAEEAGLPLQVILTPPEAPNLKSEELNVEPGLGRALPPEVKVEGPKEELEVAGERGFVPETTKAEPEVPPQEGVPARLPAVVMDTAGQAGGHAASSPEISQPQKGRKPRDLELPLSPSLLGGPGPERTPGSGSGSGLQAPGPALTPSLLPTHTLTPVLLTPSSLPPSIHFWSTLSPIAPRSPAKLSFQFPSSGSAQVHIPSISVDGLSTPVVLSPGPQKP
Outline: as §1

GABPA = molecular target: T3, GABPA (Homo sapiens, UniProt Q06546 1-454)
T3 sequence: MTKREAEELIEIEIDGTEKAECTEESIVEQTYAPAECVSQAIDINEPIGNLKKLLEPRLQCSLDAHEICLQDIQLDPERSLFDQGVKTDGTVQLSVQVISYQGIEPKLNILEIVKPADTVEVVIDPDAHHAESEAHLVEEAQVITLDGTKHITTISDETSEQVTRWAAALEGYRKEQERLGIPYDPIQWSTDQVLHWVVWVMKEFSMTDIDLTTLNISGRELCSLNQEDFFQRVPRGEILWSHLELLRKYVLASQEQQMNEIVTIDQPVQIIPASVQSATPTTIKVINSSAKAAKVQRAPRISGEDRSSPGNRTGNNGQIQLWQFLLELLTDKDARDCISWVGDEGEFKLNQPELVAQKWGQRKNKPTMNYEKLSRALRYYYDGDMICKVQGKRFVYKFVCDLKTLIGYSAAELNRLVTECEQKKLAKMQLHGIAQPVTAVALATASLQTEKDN
Outline: as §1

ERG = molecular target: T4, ERG (Homo sapiens, UniProt P11308 1-479)
T4 sequence: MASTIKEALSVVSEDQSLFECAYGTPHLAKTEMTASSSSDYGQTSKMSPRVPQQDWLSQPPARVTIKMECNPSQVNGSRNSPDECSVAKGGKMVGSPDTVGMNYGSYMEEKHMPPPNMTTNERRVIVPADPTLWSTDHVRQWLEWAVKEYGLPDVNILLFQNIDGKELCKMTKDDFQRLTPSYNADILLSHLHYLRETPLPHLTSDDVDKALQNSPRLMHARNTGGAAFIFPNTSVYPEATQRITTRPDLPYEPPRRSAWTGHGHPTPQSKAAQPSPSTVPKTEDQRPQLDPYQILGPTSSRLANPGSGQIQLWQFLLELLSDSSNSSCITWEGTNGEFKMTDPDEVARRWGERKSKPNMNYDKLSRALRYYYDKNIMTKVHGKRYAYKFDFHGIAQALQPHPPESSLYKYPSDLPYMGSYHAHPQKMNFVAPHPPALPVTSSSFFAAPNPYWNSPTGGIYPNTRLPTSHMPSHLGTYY
Outline: as §1

ELF1 = ELF1 (Homo sapiens, UniProt P32519 1-619)
Sequence of ELF1 (P32519 whole entry): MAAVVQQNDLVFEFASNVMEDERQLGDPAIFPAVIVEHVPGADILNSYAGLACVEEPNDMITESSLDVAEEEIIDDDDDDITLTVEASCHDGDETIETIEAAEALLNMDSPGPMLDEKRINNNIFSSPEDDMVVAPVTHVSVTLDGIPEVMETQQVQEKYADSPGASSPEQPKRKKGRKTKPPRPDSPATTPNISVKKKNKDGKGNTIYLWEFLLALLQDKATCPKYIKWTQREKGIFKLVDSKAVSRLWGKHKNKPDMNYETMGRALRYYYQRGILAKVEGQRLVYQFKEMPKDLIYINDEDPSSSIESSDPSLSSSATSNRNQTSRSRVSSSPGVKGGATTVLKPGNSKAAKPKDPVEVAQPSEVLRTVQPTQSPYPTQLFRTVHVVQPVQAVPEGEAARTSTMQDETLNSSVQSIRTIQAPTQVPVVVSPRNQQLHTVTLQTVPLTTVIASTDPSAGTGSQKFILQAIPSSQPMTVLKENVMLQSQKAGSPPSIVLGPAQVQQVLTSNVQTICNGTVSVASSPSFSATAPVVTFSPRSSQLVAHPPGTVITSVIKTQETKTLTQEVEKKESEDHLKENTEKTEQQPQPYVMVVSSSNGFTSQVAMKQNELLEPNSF
Outline: as §1

EHF = molecular target: T5, EHF (Homo sapiens, UniProt Q9NZC4 1-300)
T5 sequence: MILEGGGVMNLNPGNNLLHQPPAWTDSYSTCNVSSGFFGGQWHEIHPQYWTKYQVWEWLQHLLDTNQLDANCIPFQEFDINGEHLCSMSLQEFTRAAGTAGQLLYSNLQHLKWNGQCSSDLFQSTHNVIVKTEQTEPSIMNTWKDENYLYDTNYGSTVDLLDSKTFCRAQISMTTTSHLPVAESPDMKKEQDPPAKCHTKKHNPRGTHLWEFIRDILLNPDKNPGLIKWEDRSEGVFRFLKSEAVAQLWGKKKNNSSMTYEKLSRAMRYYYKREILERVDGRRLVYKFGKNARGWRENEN
Outline: as §1

SPI1 = SPI1 (Homo sapiens, UniProt P17947 1-270)
Outline: as §1

SPIB = SPIB (Homo sapiens, UniProt Q01892 1-262)
Sequence of SPIB (Q01892 whole entry): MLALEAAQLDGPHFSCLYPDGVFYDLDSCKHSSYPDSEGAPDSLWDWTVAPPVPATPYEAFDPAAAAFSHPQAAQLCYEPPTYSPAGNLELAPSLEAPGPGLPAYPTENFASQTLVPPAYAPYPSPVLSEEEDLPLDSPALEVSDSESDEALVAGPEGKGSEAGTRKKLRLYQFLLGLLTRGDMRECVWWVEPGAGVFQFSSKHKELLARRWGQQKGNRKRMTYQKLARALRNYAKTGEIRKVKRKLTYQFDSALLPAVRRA
Outline: as §1

ELK3 = molecular target: T6, ELK3 (Homo sapiens, UniProt P41970 1-407)
T6 sequence: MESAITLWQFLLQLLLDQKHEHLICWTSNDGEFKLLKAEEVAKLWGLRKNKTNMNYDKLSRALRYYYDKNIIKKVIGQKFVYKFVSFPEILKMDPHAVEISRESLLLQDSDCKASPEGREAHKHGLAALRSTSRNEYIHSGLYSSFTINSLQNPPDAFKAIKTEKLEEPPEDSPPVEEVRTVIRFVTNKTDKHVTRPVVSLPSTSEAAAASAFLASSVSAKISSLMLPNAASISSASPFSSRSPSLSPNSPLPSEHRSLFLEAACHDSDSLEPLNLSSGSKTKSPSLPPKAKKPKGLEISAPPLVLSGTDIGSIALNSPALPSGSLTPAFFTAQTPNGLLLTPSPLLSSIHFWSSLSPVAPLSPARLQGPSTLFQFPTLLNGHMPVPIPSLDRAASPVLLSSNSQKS
Outline: as §1

Sequence	binding signal (FLI1)	binding signal (ELK1)	binding signal (GABPA)	binding signal (ERG)	binding signal (ELF1)	binding signal (EHF)	binding signal (SPI1)	binding signal (SPIB)	binding signal (ELK3)
CAATTT	1.26 fold enrichment (6-mer frequency, TF over GST control)	1.35 fold enrichment (6-mer frequency, TF over GST control)	1.37 fold enrichment (6-mer frequency, TF over GST control)	1.43 fold enrichment (6-mer frequency, TF over GST control)	1.29 fold enrichment (6-mer frequency, TF over GST control)	1.28 fold enrichment (6-mer frequency, TF over GST control)	1.32 fold enrichment (6-mer frequency, TF over GST control)	1.43 fold enrichment (6-mer frequency, TF over GST control)	1.12 fold enrichment (6-mer frequency, TF over GST control)
GCTCAC	1.37 fold enrichment (6-mer frequency, TF over GST control)	1.51 fold enrichment (6-mer frequency, TF over GST control)	1.65 fold enrichment (6-mer frequency, TF over GST control)	1.51 fold enrichment (6-mer frequency, TF over GST control)	1.49 fold enrichment (6-mer frequency, TF over GST control)	1.51 fold enrichment (6-mer frequency, TF over GST control)	1.41 fold enrichment (6-mer frequency, TF over GST control)	1.44 fold enrichment (6-mer frequency, TF over GST control)	1.32 fold enrichment (6-mer frequency, TF over GST control)
AATTGC	1.44 fold enrichment (6-mer frequency, TF over GST control)	1.42 fold enrichment (6-mer frequency, TF over GST control)	1.44 fold enrichment (6-mer frequency, TF over GST control)	1.3 fold enrichment (6-mer frequency, TF over GST control)	1.34 fold enrichment (6-mer frequency, TF over GST control)	1.38 fold enrichment (6-mer frequency, TF over GST control)	1.43 fold enrichment (6-mer frequency, TF over GST control)	1.29 fold enrichment (6-mer frequency, TF over GST control)	1.46 fold enrichment (6-mer frequency, TF over GST control)
ATCTCT	1.29 fold enrichment (6-mer frequency, TF over GST control)	1.24 fold enrichment (6-mer frequency, TF over GST control)	1.33 fold enrichment (6-mer frequency, TF over GST control)	1.17 fold enrichment (6-mer frequency, TF over GST control)	1.29 fold enrichment (6-mer frequency, TF over GST control)	1.49 fold enrichment (6-mer frequency, TF over GST control)	1.27 fold enrichment (6-mer frequency, TF over GST control)	1.36 fold enrichment (6-mer frequency, TF over GST control)	1.3 fold enrichment (6-mer frequency, TF over GST control)
TACCTC	1.25 fold enrichment (6-mer frequency, TF over GST control)	1.29 fold enrichment (6-mer frequency, TF over GST control)	1.33 fold enrichment (6-mer frequency, TF over GST control)	1.19 fold enrichment (6-mer frequency, TF over GST control)	1.25 fold enrichment (6-mer frequency, TF over GST control)	1.2 fold enrichment (6-mer frequency, TF over GST control)	1.27 fold enrichment (6-mer frequency, TF over GST control)	1.21 fold enrichment (6-mer frequency, TF over GST control)	1.27 fold enrichment (6-mer frequency, TF over GST control)
GTAAAA	1.05 fold enrichment (6-mer frequency, TF over GST control)	1 fold enrichment (6-mer frequency, TF over GST control)	1.18 fold enrichment (6-mer frequency, TF over GST control)	1.14 fold enrichment (6-mer frequency, TF over GST control)	1.13 fold enrichment (6-mer frequency, TF over GST control)	1.16 fold enrichment (6-mer frequency, TF over GST control)	1.3 fold enrichment (6-mer frequency, TF over GST control)	1.1 fold enrichment (6-mer frequency, TF over GST control)	1.11 fold enrichment (6-mer frequency, TF over GST control)
TGCTTC	2.13 fold enrichment (6-mer frequency, TF over GST control)	2.3 fold enrichment (6-mer frequency, TF over GST control)	2.09 fold enrichment (6-mer frequency, TF over GST control)	2.37 fold enrichment (6-mer frequency, TF over GST control)	2 fold enrichment (6-mer frequency, TF over GST control)	2.16 fold enrichment (6-mer frequency, TF over GST control)	2.24 fold enrichment (6-mer frequency, TF over GST control)	2.31 fold enrichment (6-mer frequency, TF over GST control)	2.47 fold enrichment (6-mer frequency, TF over GST control)
TATATA	1.23 fold enrichment (6-mer frequency, TF over GST control)	1.37 fold enrichment (6-mer frequency, TF over GST control)	1.26 fold enrichment (6-mer frequency, TF over GST control)	1.3 fold enrichment (6-mer frequency, TF over GST control)	1.32 fold enrichment (6-mer frequency, TF over GST control)	1.32 fold enrichment (6-mer frequency, TF over GST control)	1.21 fold enrichment (6-mer frequency, TF over GST control)	1.49 fold enrichment (6-mer frequency, TF over GST control)	1.17 fold enrichment (6-mer frequency, TF over GST control)
